{
  "source": "PubChem BioAssay (EPA / NIEHS)",
  "key": {"[1]": {"assay": "ACEA_AR_agonist_AUC_viability: ACEA Biosciences xCELLigence Real-Time Cell Analysis on Androgen Receptor Agonism for Viability (AID 2283775)", "summary_of_the_method": "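Real-time impedance tracking of 22Rv1 growth, readings every 5 min for 5 h then hourly; area-under-curve viability endpoint at 80 hours, relative to DMSO. Compounds at eight concentrations, 1:4 steps, top 100 uM, n = 2.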"}, "[2]": {"assay": "ACEA_ER_AUC_viability: ACEA Biosciences xCELLigence Real-Time Cell Analysis on Estrogen Receptor Agonism for Viability (AID 2283782);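 further: hit means loss of impedance signal meaning reduced cell growth or viability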", "summary_of_the_method": "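T-47D; phenol red-free RPMI1640 + 10% CS-FBS; 8 conc., 1:4 serial, max 100 uM final, ≤0.5% DMSO; n = 2; continuous exposure; impedance monitored to 80 h post-dose; AUC vs DMSO.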"}, "[3]": {"assay": "ACEA_AR_antagonist_AUC_viability: ACEA Biosciences xCELLigence Real-Time Cell Analysis on Androgen Receptor Antagonism for Viability (AID 2283776);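 further: 22Rv1 human prostate cancer cells growing on impedance electrode plates; hits lower the growth signal relative to DMSO meaning cytotoxicity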", "summary_of_the_method": "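Real-time electrical impedance tracks 22Rv1 proliferation after continuous compound exposure (top 100 uM final, 1:4 steps, 8 concentrations). The 80 h area-under-curve serves as the cytotoxicity readout relative to DMSO.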"}, "AR (gene 367) [4]": {"biological_target": "AR (gene 367) (UniProt P10275)", "sequence (P10275 whole entry, looked up)": "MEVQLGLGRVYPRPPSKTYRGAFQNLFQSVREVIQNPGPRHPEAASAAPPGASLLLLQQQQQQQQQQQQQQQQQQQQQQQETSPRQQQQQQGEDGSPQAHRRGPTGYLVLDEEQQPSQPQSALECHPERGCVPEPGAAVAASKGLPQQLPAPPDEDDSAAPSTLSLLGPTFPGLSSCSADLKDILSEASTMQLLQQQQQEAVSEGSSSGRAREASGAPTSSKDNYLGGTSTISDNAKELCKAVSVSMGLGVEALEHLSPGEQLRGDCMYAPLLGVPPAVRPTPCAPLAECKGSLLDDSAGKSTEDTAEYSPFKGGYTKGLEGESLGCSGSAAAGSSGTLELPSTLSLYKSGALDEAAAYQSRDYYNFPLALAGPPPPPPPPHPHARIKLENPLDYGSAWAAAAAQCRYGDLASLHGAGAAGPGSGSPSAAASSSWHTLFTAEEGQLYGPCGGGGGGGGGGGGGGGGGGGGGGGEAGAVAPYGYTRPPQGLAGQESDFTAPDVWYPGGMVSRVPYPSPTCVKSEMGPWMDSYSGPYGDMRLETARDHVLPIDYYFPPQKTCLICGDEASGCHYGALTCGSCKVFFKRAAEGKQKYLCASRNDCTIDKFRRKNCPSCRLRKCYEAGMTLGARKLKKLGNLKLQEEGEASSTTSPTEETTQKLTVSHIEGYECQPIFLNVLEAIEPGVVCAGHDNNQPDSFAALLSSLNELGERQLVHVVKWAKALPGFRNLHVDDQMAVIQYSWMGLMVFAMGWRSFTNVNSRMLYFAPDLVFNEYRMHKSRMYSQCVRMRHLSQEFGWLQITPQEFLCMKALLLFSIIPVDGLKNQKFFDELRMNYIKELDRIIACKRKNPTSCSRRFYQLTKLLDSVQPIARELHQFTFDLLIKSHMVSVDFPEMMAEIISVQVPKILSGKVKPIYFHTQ", "assay": "ACEA_AR_agonist_80hr: ACEA Biosciences xCELLigence Real-Time Cell Analysis on Androgen Receptor Agonism for Proliferation (AID 2283783);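 further: hits increase impedance growth signal above DMSO baseline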", "summary_of_the_method": "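Androgen-driven proliferation in 22Rv1 cells is tracked as electrical impedance, taken 80 h after continuous exposure to compound (eight concentrations, 1:4 steps, maximum 100 uM final). Activity is fitted in the positive direction with DMSO as baseline.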"}, "AR (gene 367) [5]": {"biological_target": "AR (gene 367) (UniProt P10275)", "assay": "ACEA_AR_antagonist_80hr: ACEA Biosciences xCELLigence Real-Time Cell Analysis on Androgen Receptor Antagonism for Proliferation (AID 2283787);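 further: 22Rv1 human prostate cancer cells with growth followed by electrical impedance; hits lower the impedance growth signal relative to DMSO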", "summary_of_the_method": "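Growth-kinetic antagonist readout in 22Rv1 cells, taken 80 h after continuous compound exposure. Activity fitted as signal loss relative to DMSO negative control.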"}, "[6]": {"assay": "STM_H9_NormalizedViability: Cytotoxicity Assessment at 120 hours in the Stemina devTOX quickPredict H9 human embryonic stem cell (hESC)-based Assay (AID 2283784)", "summary_of_the_method": "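Pluripotent H9 hESCs were exposed, with chemical and media replaced every 24 h. Viability was read by CellTiter-Fluor fluorescence, background-corrected and normalized to the 0.1% DMSO neutral control per plate. Loss of signal was fitted.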"}},
  "note": "Results filed as inconclusive are left out. Calls of active or inactive are those of the source. How the source made its calls: active means hit-call score of the fitted dose curve at least 0.9, where 1 is the maximum; inconclusive means response in the unintended direction; inactive means score below 0.9.",
  "data": [
    {"smiles": "CCCCNS(=O)(=O)c1ccccc1", "values": [
      {"measurement": "outcome", "setting": "[1]", "result": "inactive"},
      {"measurement": "outcome", "setting": "[2]", "result": "inactive"}
    ]},
    {"smiles": "C[Si](C)(C)N[Si](C)(C)C", "values": [
      {"measurement": "outcome", "setting": "[1]", "result": "inactive"}
    ]},
    {"smiles": "CC1(C)[C@@H]2CC[C@@]1(C)C(=O)C2", "values": [
      {"measurement": "outcome", "setting": "[1]", "result": "inactive"},
      {"measurement": "outcome", "setting": "[3]", "result": "inactive"},
      {"measurement": "outcome", "setting": "[2]", "result": "inactive"}
    ]},
    {"smiles": "O=C(Nc1ccccc1)c1cc(Cl)ccc1O", "values": [
      {"measurement": "AC50", "setting": "[1]", "result": "14.3 µM (active)"},
      {"measurement": "AC50", "setting": "[3]", "result": "16.6 µM (active)"},
      {"measurement": "AC50", "setting": "[2]", "result": "82.1 µM (active)"}
    ]},
    {"smiles": "CCCCC(CC)COC(=O)/C=C/c1ccc(OC)cc1", "note": "(stereo not drawn)", "values": [
      {"measurement": "outcome", "setting": "[1]", "result": "inactive"},
      {"measurement": "AC50", "setting": "[2]", "result": "40.1 µM (active)"}
    ]},
    {"smiles": "CCCCc1ccc(Cl)cc1", "values": [
      {"measurement": "outcome", "setting": "[1]", "result": "inactive"},
      {"measurement": "outcome", "setting": "[3]", "result": "inactive"},
      {"measurement": "outcome", "setting": "[2]", "result": "inactive"}
    ]},
    {"smiles": "O=C1c2ccccc2C(=O)c2cc(S(=O)(=O)O)ccc21", "values": [
      {"measurement": "outcome", "setting": "[2]", "result": "inactive"}
    ]},
    {"smiles": "O=C(O)c1ccc2c(c1)C(=O)OC2=O", "values": [
      {"measurement": "outcome", "setting": "[3]", "result": "inactive"},
      {"measurement": "outcome", "setting": "[2]", "result": "inactive"},
      {"measurement": "outcome", "setting": "AR (gene 367) [4]", "result": "inactive"},
      {"measurement": "outcome", "setting": "AR (gene 367) [5]", "result": "inactive"}
    ]},
    {"smiles": "CCC(C)C(=O)OCCc1ccccc1", "note": "(stereo not drawn)", "values": [
      {"measurement": "outcome", "setting": "[2]", "result": "inactive"}
    ]},
    {"smiles": "Cc1cc(C)c(C=O)c(C)c1", "values": [
      {"measurement": "outcome", "setting": "[2]", "result": "inactive"}
    ]},
    {"smiles": "Cc1cccc(C(C)(C)C)c1O", "values": [
      {"measurement": "outcome", "setting": "[2]", "result": "inactive"}
    ]},
    {"smiles": "CC(C)=CCCC(C)=CC#N", "values": [
      {"measurement": "outcome", "setting": "[3]", "result": "inactive"}
    ]},
    {"smiles": "C=C(C)C(=O)OCCCCCCCCCCCC", "values": [
      {"measurement": "outcome", "setting": "[2]", "result": "inactive"}
    ]},
    {"smiles": "CCCCCCCCCCCC(=O)OCC", "values": [
      {"measurement": "outcome", "setting": "[2]", "result": "inactive"}
    ]},
    {"smiles": "CC(C)OC(=O)c1ccccc1", "values": [
      {"measurement": "outcome", "setting": "[2]", "result": "inactive"}
    ]},
    {"smiles": "N=C1C=CC(=C(c2ccc(N)cc2)c2ccc(N)cc2)C=C1", "values": [
      {"measurement": "AC50", "setting": "[2]", "result": "34.5 µM (active)"}
    ]},
    {"smiles": "COC(=O)CC(C)CCC=C(C)C", "note": "(stereo not drawn)", "values": [
      {"measurement": "outcome", "setting": "[2]", "result": "inactive"}
    ]},
    {"smiles": "CCC(C)N", "note": "(stereo not drawn)", "values": [
      {"measurement": "AC50", "setting": "[2]", "result": "74.5 µM (active)"}
    ]},
    {"smiles": "CCOC(=O)CC(=O)c1ccccc1", "values": [
      {"measurement": "AC50", "setting": "[2]", "result": "50 µM (active)"}
    ]},
    {"smiles": "CC(C)(CO)C(O)C(=O)NCCCO", "note": "(stereo not drawn)", "values": [
      {"measurement": "outcome", "setting": "[2]", "result": "inactive"}
    ]},
    {"smiles": "CO[Si](CCCS)(OC)OC", "values": [
      {"measurement": "outcome", "setting": "[2]", "result": "inactive"}
    ]},
    {"smiles": "CC(=O)OC1CCCCC1C(C)(C)C", "note": "(stereo not drawn)", "values": [
      {"measurement": "outcome", "setting": "[1]", "result": "inactive"},
      {"measurement": "outcome", "setting": "AR (gene 367) [5]", "result": "inactive"}
    ]},
    {"smiles": "CCCCCC(=O)OCC", "values": [
      {"measurement": "outcome", "setting": "[2]", "result": "inactive"}
    ]},
    {"smiles": "CCOC(=O)C1=NOC(c2ccccc2)(c2ccccc2)C1", "values": [
      {"measurement": "outcome", "setting": "[3]", "result": "inactive"},
      {"measurement": "outcome", "setting": "[2]", "result": "inactive"}
    ]},
    {"smiles": "CCC(C)C(=O)OC", "note": "(stereo not drawn)", "values": [
      {"measurement": "outcome", "setting": "[2]", "result": "inactive"}
    ]},
    {"smiles": "C=CC(C)(O)CC/C=C(\\C)CC", "note": "(stereo not drawn)", "values": [
      {"measurement": "AC50", "setting": "[2]", "result": "50 µM (active)"}
    ]},
    {"smiles": "COC(=O)C=Cc1ccccc1", "values": [
      {"measurement": "outcome", "setting": "[2]", "result": "inactive"}
    ]},
    {"smiles": "CC(=O)OCCc1ccccc1", "values": [
      {"measurement": "outcome", "setting": "[2]", "result": "inactive"}
    ]},
    {"smiles": "CC=C(C)C=CC=C(C)C", "values": [
      {"measurement": "AC50", "setting": "[2]", "result": "50 µM (active)"}
    ]},
    {"smiles": "CC1CC(=O)CC(C)(C)C1", "note": "(stereo not drawn)", "values": [
      {"measurement": "outcome", "setting": "[2]", "result": "inactive"}
    ]},
    {"smiles": "C=C1C[C@H]2[C@@H]3C=C(C)C4=CC(=O)CC[C@]4(C)[C@H]3CC[C@]2(C)[C@@]1(OC(C)=O)C(C)=O", "values": [
      {"measurement": "outcome", "setting": "[1]", "result": "inactive"},
      {"measurement": "outcome", "setting": "AR (gene 367) [4]", "result": "inactive"},
      {"measurement": "AC50", "setting": "AR (gene 367) [5]", "result": "0.152 µM (active)"}
    ]},
    {"smiles": "CCc1cccc(C)c1N", "values": [
      {"measurement": "outcome", "setting": "[1]", "result": "inactive"},
      {"measurement": "outcome", "setting": "AR (gene 367) [5]", "result": "inactive"}
    ]},
    {"smiles": "CC1=C(O)C(=O)C(C)O1", "note": "(stereo not drawn)", "values": [
      {"measurement": "AC50", "setting": "[2]", "result": "66.8 µM (active)"}
    ]},
    {"smiles": "C=CCCCCCCCCO", "values": [
      {"measurement": "AC50", "setting": "[2]", "result": "50 µM (active)"}
    ]},
    {"smiles": "C=CC(=O)OCCCCCCCCCC", "values": [
      {"measurement": "outcome", "setting": "[2]", "result": "inactive"}
    ]},
    {"smiles": "CCCCOCCOCCOC(C)=O", "values": [
      {"measurement": "outcome", "setting": "[2]", "result": "inactive"}
    ]},
    {"smiles": "CCCCOC(=O)CCC(C)=O", "values": [
      {"measurement": "outcome", "setting": "[2]", "result": "inactive"}
    ]},
    {"smiles": "CC(=O)c1ccccc1O", "values": [
      {"measurement": "outcome", "setting": "[2]", "result": "inactive"}
    ]},
    {"smiles": "c1ccc2c(c1)[nH]c1ccccc12", "values": [
      {"measurement": "AC50", "setting": "[2]", "result": "36.4 µM (active)"}
    ]},
    {"smiles": "CC(Cl)COP(=O)(OCC(C)Cl)OCC(C)Cl", "note": "(stereo not drawn)", "values": [
      {"measurement": "outcome", "setting": "[2]", "result": "inactive"}
    ]},
    {"smiles": "CC(C)c1ccc2ncccc2c1", "values": [
      {"measurement": "outcome", "setting": "[2]", "result": "inactive"}
    ]},
    {"smiles": "COC(=O)c1ccc(C(=O)OC)c(C(=O)OC)c1", "values": [
      {"measurement": "AC50", "setting": "[2]", "result": "69.6 µM (active)"}
    ]},
    {"smiles": "CC(C)CO", "values": [
      {"measurement": "outcome", "setting": "[2]", "result": "inactive"}
    ]},
    {"smiles": "CC1CCC(=O)C1=O", "note": "(stereo not drawn)", "values": [
      {"measurement": "AC50", "setting": "[2]", "result": "10.3 µM (active)"}
    ]},
    {"smiles": "CCOC(=O)OC(=O)OCC", "values": [
      {"measurement": "outcome", "setting": "[2]", "result": "inactive"}
    ]},
    {"smiles": "Oc1ccccc1Cc1ccccc1O", "values": [
      {"measurement": "outcome", "setting": "[6]", "result": "inactive"}
    ]},
    {"smiles": "CCCCCC[C@@H](O)C/C=C\\CCCCCCCC(=O)OCC(O)CO", "note": "(stereo partly drawn)", "values": [
      {"measurement": "outcome", "setting": "AR (gene 367) [5]", "result": "inactive"}
    ]}
  ]
}
